# “And” between values parts separate entries of the source, which are not always exact repeats. Equal entries are not always repeated. The whole screen tested about 16,000 compounds, of which about 2,600 (16%) were called active. About 20% were inconclusive and are not listed. Not all results are given here. Unmarked numbers belong to inactive results. Calls come from the whole dose curve; as a rule, active = well fitted curve in the direction sought with a large enough effect; inconclusive = small, poorly fitted or top-dose-only effect, or effect the other way; inactive = no such curve, though single readings can be large or run the other way.
# Molecular target: Cytochrome P450 2D6 (Homo sapiens) (UniProt P10635)
# Sequence (P10635 whole entry, looked up): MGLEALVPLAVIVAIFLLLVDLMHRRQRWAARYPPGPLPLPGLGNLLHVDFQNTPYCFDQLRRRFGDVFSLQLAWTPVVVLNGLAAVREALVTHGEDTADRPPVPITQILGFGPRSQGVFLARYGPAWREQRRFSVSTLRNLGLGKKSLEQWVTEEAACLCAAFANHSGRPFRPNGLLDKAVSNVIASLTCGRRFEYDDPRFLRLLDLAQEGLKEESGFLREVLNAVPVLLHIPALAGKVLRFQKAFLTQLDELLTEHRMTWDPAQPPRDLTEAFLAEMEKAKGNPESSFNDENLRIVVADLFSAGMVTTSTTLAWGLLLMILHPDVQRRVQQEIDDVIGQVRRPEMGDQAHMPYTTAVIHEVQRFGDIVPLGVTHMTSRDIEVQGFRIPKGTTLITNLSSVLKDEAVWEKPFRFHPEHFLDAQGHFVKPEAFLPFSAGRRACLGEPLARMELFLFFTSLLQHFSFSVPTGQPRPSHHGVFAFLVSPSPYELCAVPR
# Experiment: Cytochrome panel assay with activity outcomes
# Settings: recombinant CYP, pro-luciferin dealkylation, luminescence, p450-cyp2d6; series mostly up to 57.1 µM
# % is set by controls: 0 for no effect and ±100 for the full control effect.
Structure (SMILES),"activity, negative = inhibition",AC50
Cc1cc(Cl)nc(NC(=O)CSc2ccc(Cl)cc2)n1,18.7% [at 11.4 µM],
O=S(=O)(c1ccccc1)N1CCC2(CCN(Cc3ccccc3)CC2)CC1,,inactive
Cc1c(NC(=O)CSc2nnc3c4ccccc4n(CCc4ccccc4)c3n2)c(=O)n(-c2ccccc2)n1C,,inactive
COc1ccccc1-c1nnc(NC(C)=O)s1,,inactive
Cc1ccccc1-c1cncnc1NCc1cccs1,,12.6 µM (active)
Cc1cc(C2C(C#N)=C(N)OC3=C2C(=O)CC(C)(C)C3)c(C)s1 (stereo not drawn),,inactive
O=C1CCCC=C1[C@@H](O)CCOC(c1ccccc1)(c1ccccc1)c1ccccc1,-20.1% [at 11.4 µM],
c1csc(CNc2ccnc(-c3ccc4c(c3)OCO4)n2)c1,,0.501 µM (active)
O=C(c1cnccn1)N1CCC2(CC1)CCN(c1ccccn1)CC2,,inactive
O=C(NNS(=O)(=O)c1ccc(Cl)cc1)c1cnn(-c2ccccc2)c1-n1cccc1,,2 µM (active)
Cc1oc(-c2ccccc2)cc1C(=O)Nc1ccc(N(C)C)cc1,,7.94 µM (active)
CN1CCN(c2ncc3nc(-c4cccs4)c(=O)n(Cc4cccs4)c3n2)CC1,,inactive
Cc1nnc(S(=O)(=O)c2ccc(N=Nc3c(N)nc(N)nc3N)cc2)s1,18% [at 11.4 µM],
CN(C)CCCO[C@H]1[C@@H]2OC(C)(C)O[C@@H]2O[C@@H]1[C@H](O)CO,,inactive
Cc1ccc(S(=O)(=O)O[C@H]2C[C@@H](C(C)(C)C)CC[C@@H]2c2ccccc2)cc1,-9.43% [at 11.4 µM],
CN1CCC(=C2c3ccccc3CCc3sccc32)CC1,,1.26 µM (active)
COc1ccc(NC(=O)N2CCCC3(CCN(C(=O)c4cccc(F)c4)CC3)C2)cc1,,inactive
COc1cc(/C=C/C(=O)O)cc(S(=O)(=O)NCCCO)c1OC,,inactive
O=C1Oc2ccccc2C2(O)C3CCCCCC3C12 (stereo not drawn),,inactive
Cc1ccc(SCC(=O)Nc2cccc(NC(=O)c3ccco3)c2)cc1,,20 µM (active)
C[C@@](N)(C(=O)O)c1ccc(P(=O)(O)O)cc1,,inactive
N#Cc1cccc(-c2nccc(NCc3ccccc3)n2)c1,,7.94 µM (active)
CCOC(=O)c1ccc(Nc2nc(C(=O)OCC)nc3ccccc23)cc1,,3.98 µM (active)
COc1ccc(N2C(=O)CSC2c2cccc(F)c2)c(OC)c1 (stereo not drawn),,inactive
COc1ccc(-n2c(=O)c(-c3ccc(Cl)cc3)nc3cnc(N4CCOCC4)nc32)cc1,,inactive
CCN1C(=O)[C@H]2[C@H]3[C@H](O)[C@H](O)C/C(=N/OCC[C@H]4C=C[C@H](OC(C)=O)[C@@H](COC(C)=O)O4)[C@@H]3CC[C@@H]2C1=O,-11.1% [at 11.4 µM],
CC(C)Cn1c(SCC(=O)c2c(N)n(C)c(=O)n(C)c2=O)nc2ccccc21,,inactive

Structure (SMILES),"activity, negative = inhibition",AC50
CN1C[C@H](c2ccccc2)C(O)([C@]2(c3ccccc3)CN(C)C[C@@H](c3ccccc3)C2=O)[C@H](c2ccccc2)C1 (stereo partly drawn),-18.6% [at 11.4 µM],
S=C(NCCSCc1ccc(Cl)cc1Cl)Nc1ccccc1,,6.31 µM (active)
O=C1C2=CC[C@H]3C(=O)N(c4cccc(Oc5ccccc5)c4)C(=O)[C@@H]3[C@@H]2[C@H](O)[C@@H]2O[C@H]12,1.91% [at 11.4 µM],
O=C(O)CNC(=O)c1ccccc1O,7.44% [at 11.4 µM],
CCCCCCCCC(=O)N/N=C/c1ccccn1,,inactive
O=C1O[C@@H]([C@H](O)[C@H](O)[C@H](O)CO)[C@@H](O)[C@@H]1O,7.22% [at 11.4 µM],
Cc1noc(C)c1-c1ccc2ncnc(N3CCN(C)CC3)c2c1,,inactive
Cc1cc(C)c(S(=O)(=O)N2CCCCC2)c(C)c1N(C)S(=O)(=O)c1ccccc1,,inactive
COc1cc(/C=N/NC(N)=O)c(Br)cc1OCC(=O)Nc1ccccc1C,,inactive
CCOc1ccccc1Nc1ccc(N)cc1S(=O)(=O)O,0.246% [at 11.4 µM],
O=C1C[C@@H](O)[C@@H](O)[C@H]2[C@@H]3C(=O)N(C4CCCCC4)C(=O)[C@@H]3CC[C@H]12,9.04% [at 11.4 µM] and 6.81% [at 11.4 µM] and 7.19% [at 11.4 µM],
C=CCNC(=S)N/N=C/c1ccc(-c2cc(Cl)ccc2Cl)o1,,inactive
CCC/C=C(\CCC)C(NS(=O)(=O)c1ccc(C(F)(F)F)cc1)c1ccc(C(=O)OC)cc1 (stereo not drawn),,inactive
Cc1cc(=O)oc2cc(O)c(CN(C)CC(=O)O)cc12,-1.55% [at 11.4 µM],
CN(Cc1ccco1)c1cc(-c2cccc(C#N)c2)ncn1,,inactive
COc1cc2c(cc1OC)CN(C(=S)Nc1ccccc1)CC2,,inactive
O=C(O)c1ccccc1C1c2ccccc2Oc2ccccc21,-7.56% [at 11.4 µM],
COc1cccc2cc(C(=O)CC3(O)C(=O)N(Cc4ccccc4)c4ccccc43)c(=O)oc12 (stereo not drawn),,inactive
CCCN(CCC)CCCNS(=O)(=O)c1cc(Br)cc2c1N(C(C)=O)CC2,,inactive
CCSc1nnc2n(N)c(=O)c3ccccc3n12,,inactive
COC(=O)c1cc(OC)c(OC)cc1NC(=O)CSc1ccc(C)cc1,,inactive
Cc1sc(NC(=O)C2CCCCC2C(=O)O)c(C(N)=O)c1C (stereo not drawn),,inactive
CCN(CC)CCOC(=O)[C@@H](c1ccccc1)C1CCCCC1,,0.631 µM (active)
COC(=O)C1C(O)=C(C=NCc2ccccc2)C(=O)CC1(C)C (stereo not drawn),,inactive
NS(=O)(=O)c1cc(C(=O)O)cc(N2CCCC2)c1Oc1ccccc1,,inactive
C/C(CCC(=O)OC[C@@H]1O[C@H](C#Cc2ccccc2)C=C[C@@H]1Oc1ccc(C)cc1)=N/O[C@@H](C)CN1CCCc2nc(C)c(C)cc21,,3.16 µM (active)

# From PubChem BioAssay AID1851 (National Center for Advancing Translational Sciences (NCATS), 2009)
